Experimental data taken from PubChem BioAssay AID777 (Sanford-Burnham Center for Chemical Genomics, 2007).
The whole screen tested about 96,000 compounds, of which about 19,000 (20%) were called active.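 How the source made its calls: active means blocking of liver enzyme CYP2C9 beyond about 50% at 5 µM (limit read from the data); inactive means the rest.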 These entries were drawn from the full list.

biological target: Cytochrome P450 2C9 (Homo sapiens) (UniProt P11712); test: blockers of cytochrome P450 2C9 activity – biochemical, luminescence, ADME assay, primary screen (AID 777); conditions: CYP2C9 Supersomes, luciferin-H conversion, at 5 µM, hits give high values
Sequence (P11712 whole entry, looked up): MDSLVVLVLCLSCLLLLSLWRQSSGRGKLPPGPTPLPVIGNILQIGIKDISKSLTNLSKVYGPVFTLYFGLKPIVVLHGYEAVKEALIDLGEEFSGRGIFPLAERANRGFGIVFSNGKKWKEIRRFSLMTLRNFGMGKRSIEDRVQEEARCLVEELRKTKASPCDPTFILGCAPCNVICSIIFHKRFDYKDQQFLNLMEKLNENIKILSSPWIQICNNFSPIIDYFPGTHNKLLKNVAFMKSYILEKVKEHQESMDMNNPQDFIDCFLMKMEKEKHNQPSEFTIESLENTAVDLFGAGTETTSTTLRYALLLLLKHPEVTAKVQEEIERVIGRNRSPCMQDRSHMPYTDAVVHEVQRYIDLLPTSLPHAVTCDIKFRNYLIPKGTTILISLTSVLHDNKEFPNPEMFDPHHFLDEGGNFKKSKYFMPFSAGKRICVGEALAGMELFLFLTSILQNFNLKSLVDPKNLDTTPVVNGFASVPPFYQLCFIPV

Compound	inhibition
Cc1ccc(-c2nc3ccccc3[nH]2)cc1N	40.6% (inactive)
COc1ccc(CCn2nnnc2C(c2ccccc2)N2CCN(C)CC2)cc1OC (stereo not drawn)	-6% (inactive)
CCC1CCCCN1CCNC(=O)c1[nH]c(C)c(C(C)=O)c1C (stereo not drawn)	9.6% (inactive)
CC(Cc1cccs1)NC(=O)NC1CCCCC1 (stereo not drawn)	12.2% (inactive)
N#CC(C(N)=O)=C1CCC2(CC1)OCCCCO2	-39.1% (inactive)
COC(=O)c1ccc(NC(=O)CSc2nnc(-c3ccncc3)n2C)cc1	57.2% (active)
COc1ccc(CNC(=O)CCn2cccc2)cc1	20.4% (inactive)
O=C(NC1CCCCC1)C1CCCN(S(=O)(=O)c2cccs2)C1 (stereo not drawn)	68.3% (active)
CC12C(=O)N(n3cnnc3)C(=O)C1C1C=CC2C1 (stereo not drawn)	1.9% (inactive)
O=C(NN1C(=O)C2C3C=CC(C4CC34)C2C1=O)c1ccc(Cl)cc1 (stereo not drawn)	9.6% (inactive)
COc1ccc2c(c1)OC(O)(C(F)(F)C(F)F)CC2=O (stereo not drawn)	78.5% (active)
Cc1cc(C(=O)OC(C)C(=O)Nc2cccc(S(=O)(=O)N3CCOCC3)c2)c(C)o1 (stereo not drawn)	97.4% (active)
COc1cc(-c2noc(C3CCCN(S(=O)(=O)c4cccc(Cl)c4)C3)n2)cc(OC)c1OC (stereo not drawn)	85.3% (active)
O=C(c1cccc(C(=O)N2CCc3ccccc32)n1)N1CCc2ccccc21	8.6% (inactive)
COc1ccc(C)cc1S(=O)(=O)NCCc1ccccc1	75.9% (active)
C=CCC(NCc1ccco1)c1ccc(OC)cc1 (stereo not drawn)	-14.6% (inactive)
Cc1ccc2c(C(=O)CN3CCCC3)c(C)[nH]c2c1	49.7% (inactive)
CCN(CC)C(=O)N1CCN(C(=O)c2ccc(C)cn2)CC1	-1% (inactive)
COc1ccc(NC(=O)CSc2nc(N)c(-c3ccccc3)c(=O)[nH]2)cc1	3.1% (inactive)
CCc1c(C)nc(N2CCN(Cc3ccccc3)CC2)[nH]c1=O	10.1% (inactive)
OC(COc1cccc2ccccc12)CN1CCN(c2ccccn2)CC1 (stereo not drawn)	19.3% (inactive)
CC(C)C(c1nnnn1Cc1ccccc1)N1CCC(C(N)=O)CC1 (stereo not drawn)	10.7% (inactive)
CC(C)(C)n1nnc(CCc2nnn(C(C)(C)C)n2)n1	3.2% (inactive)
O=C(/C=C/Nc1ccccc1)c1cnc(-c2ccccc2)s1	12.6% (inactive)
COc1ccc2c(c1)CCc1c(C(=O)N3CCCC3)noc1-2	-6.1% (inactive)

Compound	inhibition
CCC1CCCCN1CCCNC(=O)C1CCC(Cn2c(=O)[nH]c3ccccc3c2=O)CC1 (stereo not drawn)	1.7% (inactive)
Cc1cc(=O)cc(C)[nH]1	-13.9% (inactive)
CCC(=O)Nc1ccc(C(=O)Nc2cccc(OC)c2)cc1	-13.5% (inactive)
O=C(CSCc1c(F)cccc1Cl)NCC1CCCO1 (stereo not drawn)	-7.5% (inactive)
Cn1c(=O)c2cn(-c3cccc4ccccc34)cc2n(C)c1=O	71.3% (active)
O=C(NCC1CCCO1)C(C(=O)c1ccccc1)n1cc(Cl)ccc1=O (stereo not drawn)	-9.3% (inactive)
CSCCC(NC(N)=O)C(=O)N(C)CC(=O)Nc1ccc(C)cc1 (stereo not drawn)	-21.5% (inactive)
CC(=O)N1C(=O)C2(Nc3ccccc3N2)c2ccccc21	4.4% (inactive)
O=C(CN1C(=O)COc2ccccc21)Nc1ccc(F)cc1	39% (inactive)
CCCCC(=O)Nc1ccc(C(=O)NCCCn2ccnc2)cc1	33.7% (inactive)
CCN(CC)CCCNC(=O)c1cc(-c2cccc(Cl)c2)on1	10.4% (inactive)
CCn1c(Cc2ccccc2)nnc1SCc1nc2ccccc2c(=O)[nH]1	-61.8% (inactive)
CCOc1ccccc1C(=O)NCc1ccco1	-0.6% (inactive)
O=C(Nc1ccc2c(c1)CCC2)c1cccc(S(=O)(=O)N2CCN(c3ccc(F)cc3)CC2)c1	39.9% (inactive)
COc1ccc(CNC(=O)C2CCN(S(=O)(=O)N3CCOCC3)CC2)cc1	-2.7% (inactive)
O=C(NC1CCCCC1)c1cc([N+](=O)[O-])ccc1N1CCOCC1	1.4% (inactive)
O=C(NC1CCc2ccccc21)C12CN(Cc3ccccc3)CC1C(c1cccc([N+](=O)[O-])c1)=NO2 (stereo not drawn)	42.7% (inactive)
Cc1ccc(C(=O)C[n+]2cc(-c3ccccc3)n3c2CCCCC3)cc1	-11.7% (inactive)
Nc1cc(=O)nc(SCc2ccccc2)n1Cc1ccco1	7.5% (inactive)
CCc1ccc2oc(-c3ccc(N)cc3)nc2c1	-59.8% (inactive)
CCCS(=O)(=O)N1CCCC(C(=O)N2CCN(c3ccccc3)CC2)C1 (stereo not drawn)	-1.6% (inactive)
COc1ccc(C(C)=O)cc1CN1C(=O)NC2(CCCCC2C)C1=O (stereo not drawn)	9.5% (inactive)
CCOc1ccc(N(CC(=O)OC)S(=O)(=O)c2c(C)noc2C)cc1	24.4% (inactive)
CCc1nn(-c2cc(Oc3cccc4ccccc34)nc(-c3ccccc3)n2)c(N)c1C#N	20% (inactive)
CCCC(O)(c1ccc(OC)cc1)C(CN(C)C)c1ccccc1 (stereo not drawn)	-8.2% (inactive)

Compound	inhibition
Cn1c(=O)c2c(n(Cc3ccccc3)c1=O)NC(=O)C2CC(=O)N1CCc2ccccc2C1 (stereo not drawn)	-4.4% (inactive)
O=C(Oc1ccccc1)Oc1ccc2c(c1)oc(=O)c1ccccc12	-55.2% (inactive)
CCc1ccc(N2CC(C(=O)NC3=NCCS3)CC2=O)cc1 (stereo not drawn)	27.4% (inactive)
CCOc1cc(-c2cc(-c3ccc(OC)cc3)nc(N)c2C#N)ccc1O	47.2% (inactive)
Cc1nn(-c2ccccc2)c2sc(C(=O)N(Cc3ccco3)C(C)C(=O)NC(C)(C)C)cc12 (stereo not drawn)	65.2% (active)
Cc1[nH][nH]c(=O)c1N=Nc1ccccc1	25.4% (inactive)
O=C(Cn1nnc2ccccc2c1=O)Nc1cc(C(F)(F)F)ccc1N1CCOCC1	60.7% (active)
N#C/C(=C/c1ccc(Cl)cc1)NC(=O)c1ccccc1	40.8% (inactive)
CCC(c1nnnn1Cc1ccccc1)N(Cc1cc2cc(OC)ccc2[nH]c1=O)CC1CCCO1 (stereo not drawn)	66.2% (active)
Cc1ccc(-c2noc(CSc3nnnn3-c3ccccc3)n2)cc1	85.5% (active)
COc1cccc(NC(=O)C2c3cc(OC)c(OC)cc3C(=O)N(C)C2c2cccnc2)c1 (stereo not drawn)	30.6% (inactive)
Cc1cc(C)nc(SCc2ccccc2C#N)n1	-24.8% (inactive)
N#C/C(=C(/O)COc1cccc2ccccc12)c1nc2ccccc2[nH]1	-6.1% (inactive)
O=C(Nc1ccccc1)OCc1cn(-c2ccc(Cl)cc2)nn1	41.6% (inactive)
CN(C)S(=O)(=O)c1ccc(Oc2ccc(S(=O)(=O)N(C)C)cc2)cc1	13.3% (inactive)
CCCSc1nsc(N)n1	16.4% (inactive)
CC(C)C(=O)Nc1ccc2c(c1)oc1ccccc12	1.8% (inactive)
O=C(CSCc1cccs1)N1CCCC1	-22.8% (inactive)
COC(=O)C1=C(C)N(C)C(C)=C(C(=O)OC)C1c1cccc(Br)c1	93.8% (active)
CCOC(=O)/C(=C\c1ccc([N+](=O)[O-])cc1)C(=O)c1cc(C(C)=O)c(Nc2ccccc2)s1	76.2% (active)
C#CCSc1nnc(-c2sc3ccccc3c2Cl)o1	26.7% (inactive)
CC(Oc1ccc(-c2ccccc2)c(F)c1)c1ccn(S(=O)(=O)c2cccc3ccccc23)n1 (stereo not drawn)	76.9% (active)
O=C(CSc1nc2ccccc2o1)N1CCN(c2ccccc2)CC1	29.7% (inactive)
O=[N+]([O-])c1ccccc1/C=N/n1c(COc2ccccc2)n[nH]c1=S	8.7% (inactive)
C=CCn1c(SCc2nnc(-c3ccccc3)o2)nnc1C(O)c1ccccc1 (stereo not drawn)	59% (active)

Compound	inhibition
CC(C)Oc1ccc(Oc2ccc(C(F)(F)F)cn2)cc1	23.3% (inactive)
Cc1cc(C)cc(NC(=O)CSCc2cnn(-c3ccccc3)c2-n2cccc2)c1	44% (inactive)
Cc1cc(-c2ccc(/C=N/n3cnnc3)o2)c([N+](=O)[O-])cc1C	50.5% (active)
Cc1nc2ccccc2c2oc(C(=O)NCC3CCCO3)cc12 (stereo not drawn)	0.9% (inactive)
CNC(=O)/C(=C\C=C\c1ccccc1)NC(=O)c1ccc([N+](=O)[O-])cc1	22.2% (inactive)
Cc1cc(C)c2nc(N3CCCC3)c(C#N)cc2c1	9.6% (inactive)
COc1cc(OC)nc(NC(=O)CCl)n1	-14.2% (inactive)
CCCC(=O)Nc1c(O)c2ccccc2[nH]c1=O	5.2% (inactive)
Clc1ccc(COn2c(-c3ccc(Cl)cc3Cl)nc3ncccc32)cc1	97.1% (active)
O=S(=O)(NCc1ccccn1)c1ccc(Br)s1	-3.5% (inactive)
Cc1sc(NC(=O)C2C3CCC(O3)C2C(=O)O)c(C(=O)OC(C)C)c1-c1ccc(Cl)cc1 (stereo not drawn)	9.3% (inactive)
Cc1c(C(=O)NCC2CCCO2)sc2nc(-c3ccccc3)cn12 (stereo not drawn)	28.3% (inactive)
O=C(CN1CCOCC1)Nc1ccccc1	11.4% (inactive)
COc1ccc(N(CC(=O)NC2CCCCCCC2)S(=O)(=O)c2c(C)nn(C)c2C)cc1	40.5% (inactive)
CN(C)CC(O)COc1ccc(C(C)(C)c2ccc(OCC(O)CN(C)C)cc2)cc1 (stereo not drawn)	-6.4% (inactive)
Cc1cccn2c(=O)c(/C=C3\SC(=S)N(CC(C)C)C3=O)c(NCCCOC(C)C)nc12	27% (inactive)
Cc1ccc(-c2noc(CCC(=O)Nc3ccccc3N3CCN(C)CC3)n2)cc1	48.1% (inactive)
CCNC(=O)CCc1nc(-c2ccc(C(C)(C)C)cc2)no1	-11.4% (inactive)
O=C(O)CC(c1ccccc1)n1cnnn1 (stereo not drawn)	-7.7% (inactive)
O=C(c1ccc2c(c1)OCCO2)C1CCN(S(=O)(=O)c2cccc(F)c2)CC1	-18.3% (inactive)
Cc1ccc(NC(=O)CS(=O)CC(=O)N(c2ccccc2)C(C)C(=O)NC2CCCC2)cc1 (stereo not drawn)	77.9% (active)
Cc1c(Br)cc(C(=O)N2CCCCCC2)c(C)c1C	-38.3% (inactive)
CC(=O)Nc1ccc(NC(=O)CN2CCCC(C)C2)c(Cl)c1 (stereo not drawn)	18.3% (inactive)
